In PubChem BioAssay (NCATS):
Inconclusive results are not listed. A number with no mark means an inactive call. The source made the active and inactive calls. The call rests on the fitted dose curve; in most records, active means well fitted cell-killing curve with a large enough effect; inconclusive means small, poorly fitted or top-dose-only effect; inactive means flat fitted curve, though single readings scatter. Numbered stars: 1 amine (or outer) side, 2 acyl side, 3 side chain; on linkers, the order of the positions; unused ones are H or OH. Square brackets hold non-standard residues; d marks the D form. Peptide text beside a SMILES is read from it. * marks the point of attachment. X1 = CCCCCCCCCC(=O)[C@H](C(=O)[*:2])[C@@H]1CNC(=O)[C@@H](N[*:1])CS1; Octanoyl = CCCCCCCC(=O)*

Test: Panc-1005 Cancer Cell Toxicity qHTS against the NCATS CANVASS Library (AID 1347349); further: nearly all actives have a fitted effect of over 60% in size
Conditions: Panc-1005 viability, CellTiter-Glo luminescence, 72 h; series mostly up to 38.3 µM; activity change, negative = cytotoxicity: at the top concentration
Source text: Natural products and their derivatives continue to be wellsprings of nascent therapeutic potential. However, many laboratories have limited resources for biological evaluation, leaving their previously isolated or synthesized compounds largely or completely untested. To address this issue, the Canvass library of natural products was assembled (https://tripod.nih.gov/canvass), in collaboration with academic and industry researchers, for quantitative high-throughput screening (qHTS) across a diverse set of cell-based and biochemical assays. The pure (>85% purity by liquid chromatography/mass spectrometry [LC/MS]) Canvass library of 346 natural products were submitted by 45 academic laboratories and companies around the world. We collected pure natural products to circumvent deconvolution and structure elucidation due to time and resource limitations. The library was formatted into 1536-well plates and evaluated in 50 qHTS (in an 11-pnt concentration series) bioassays with broad scope of disease-relevant mechanisms. The resulting data set from 50 different assays was then systematically analyzed to identify overall trends and specific natural products with interesting biological activities. Reported herein are the results of each individual qHTS and their corresponding assay protocol. National Center for Advancing Translational Sciences (NCATS), Rockville, MD National Institute of Health (NIH), Bethesda, Maryland
Cancer Cell Toxicity protocol for cell lines COV-362, OV-KATE, OV-SAHO, UWB1.289, UWB1.289-WTBRCA1, HEK-293, HPAF-II, Panc-1005, SW1088, or U-118MG. 1. In a 1536 well, white solid bottom tissue culture plates (Corning 7494), corresponding cells (COV-362, OV-KATE, OV-SAHO, UWB1.289, UWB1.289-WTBRCA1, HEK-293, HPAF-II, Panc-1005, SW1088, or U-118MG) were dispensed in each well at a final concentration of 1000 cells / well (6uL volume) using the Multidrop Combi (Thermo Fisher Scientific) dispenser. 2. The plates were incubated for 4 hours at 37 degrees C/5% CO2/95% Rh. 3. Compounds were pin transferred (~23nL volume) via Wako Pin-tool (Wako Automation, Richmond VA) equipped with a 1536 pin head. The assay plates were treated with compounds in an 11-pnt concentration series with a final concentration range of […] to 85uM. 4. Bortezomib was used as a single dose control (0.5mM column 4, rows 1 - 32) at a final concentration of 1.9uM and as a 16pnt titration (1mM; 1:2 dilution; 16-points; n = 2; column 3, rows 1 - 32) with final concentration range of 0.1nM - 3.8uM. 5. The assay plates were incubated for 72 hours at 37 degrees C/5% CO2/95% Rh. 6. 3uL CellTiter-Glo detection reagent was then added to the plates (columns 2 - 48, rows 1 - 32) and incubated at room temperature for additional 15min. 7. Luminescence signal was acquired via the ViewLux plate reader (PerkinElmer) using a clear filter, 2 second exposure and 2x binning settings.
On the % scale 0 is the no-effect control and ±100 the full control effect; potency means the concentration at half of the fitted maximal effect.

SMILES	activity change, negative = cytotoxicity	Potency
C/C(=C\[C@H](C)C(=O)CCCC1CC(=O)NC(=O)C1)C(O)[C@@H](C)[C@H](O)C/C=C/CC/C=C/C(=O)O (stereo not given in full)	-3.82%	
C=C1C[C@@]23C=CC(=O)[C@@](C)(CCC(=O)Nc4c(O)ccc(C(=O)O)c4O)C2C[C@@H]1C(O)C3 (stereo not given in full)	3.26%	
COc1ccc([C@@H]2c3cc(OC)c(OC)cc3C(=O)[C@H](C)C2C)cc1OC (stereo not given in full)	1.86% [at 7.64 µM]	
C/C1=C/[C@@H](C)[C@H](O)C/C=C/CC/C=C/C(=O)O[C@@H]1[C@H](C)C(=O)/C=C/CC1CC(=O)NC(=O)C1		11.9 µM (active)
C[C@@H]1O[C@H](c2c(O)cc(O)c3c(=O)cc(-c4ccc(O)cc4)oc23)[C@H](O)[C@H](O)[C@H]1O	-5.95%	
CN1C(=O)[C@]23SS[C@@]1(C)C(=O)N2[C@H]1Nc2ccccc2[C@]1(c1c[nH]c2ccccc12)[C@@H]3O		0.668 µM (active)
O=c1cc(-c2ccc(O)c(O[C@@H]3O[C@H](CO)[C@@H](O)[C@H](O)[C@H]3O)c2)oc2cc(O[C@@H]3O[C@H](CO)[C@@H](O)[C@H](O)[C@H]3O)cc(O)c12	13.8%	
CCCCCCCC(=O)N[C@@H](CC(C)C)C(=O)N[C@H](C=O)CCC(=O)O (Octanoyl-Leu-Glu-aldehyde)	-1.89%	
O=C1C[C@@H](c2ccc(O)c(-c3c(O)cc(O)c4c3O[C@H](c3ccc(O)cc3)CC4=O)c2)Oc2cc(O)cc(O)c21	-12.6% [at 22.9 µM]	
C[C@@H](CCC[C@]1(C)C(=O)C=C[C@]23C[C@H]4C[C@H](O[C@@]4(C)C2)C31)C(=O)N[C@@H](CO)C(=O)O (stereo not given in full)	0%	
C[C@H]1C[C@@H]([C@@H]2CC[C@]34O[C@H](CC[C@@]35C[C@H](C)C(=O)O5)CN24)OC1=O	-12.5%	
COc1ccc(CCCc2cc(O)c(OC)c(O)c2)c(O)c1O	12.6%	
C=C(C)[C@@H]1CC[C@]2(C)CC[C@]3(C)[C@H](CC[C@@H]4[C@@]5(C)CC[C@H](O)C(C)(C)[C@@H]5CC[C@]43C)[C@@H]12		inactive
CC(C)=CCC[C@@H](C)[C@@H]1CC[C@@]2(C)C[C@H]3C(C)=CC(=O)[C@@H]3/C(C=O)=C\C[C@H]12		7.49 µM (active)
C/C1=C\CC(=O)/C=C/C=C\c2csc(n2)[C@@H](C)NC(=O)C[C@@](S)([C@@H](C)C(=O)O)CC1	8.15%	
C[C@@H](O)[C@H]1OC(=O)C=C2[C@]3(C)[C@H]4[C@H](OC(=O)[C@@]4(C)[C@@H](O)[C@H]4O[C@H]43)[C@H]3O[C@@]231		2.11 µM (active)
C=C1C[C@@]23C=CC(=O)[C@@](C)(CCC(=O)Nc4c(O)ccc(C(=O)O)c4O)C2C[C@@H]1CC3 (stereo not given in full)	-1.78%	
CC(=O)NC[C@@H]1O[C@H](CC/C=C(C)/C(C)=C/C=O)[C@H](C)C[C@H]1O	-8.19%	
C[C@@H]1C(=O)[C@]23CC[C@H]1C[C@]21O[C@H]2C(C)(C)C=CC(=O)[C@]23COC1=O	0%	
CC1=CC[C@@]2(C[C@@H]1O)[C@@H](C(=O)O)CC[C@H]2C(C)C	0.424%	

SMILES	activity change, negative = cytotoxicity	Potency
C=C[C@]1(C)CC[C@@H]([C@H](C)C(=O)/C=C/C(C)C)O1	-8.94%	
O=C(O)Cc1c[nH]c2ccccc12	0%	
CCCCCCCCCC(=O)[C@@H]1C(=O)N[C@@H](CC(C)C)C(=O)N[C@H](C)C(=O)N2CCC[C@H]2C(=O)N[C@@H](C(C)C)C(=O)N[C@H]2CS[C@H]1CNC2=O (cyclo(L[dA]PV[X1]))	-9.06%	
C=C1C(=O)O[C@H]2C[C@H](C)[C@@H]3CC(=O)C(C)=C3[C@H](O)[C@H]12		18.8 µM (active)
C[C@@H]1O[C@@H](O[C@@H]2[C@@H](O)[C@H](O[C@@H]3[C@@H](O)[C@@H](O)C(O[C@H]4[C@H](OC(=O)[C@]56CCC(C)(C)C[C@H]5C5=CCC7[C@@]8(C)C[C@H](O)[C@H](O[C@@H]9C[C@H](CO)[C@@H](O)[C@H](O)[C@H]9O)[C@@](C)(CO)C8[C@H](O)C[C@@]7(C)[C@]5(C)CC6)OC[C@H](O)[C@@H]4O)O[C@H]3C)OC[C@H]2O)[C@H](O)[C@H](O)[C@H]1O (stereo not given in full)	9.03% [at 22.9 µM]	
CN1C(=O)C2C(N=CN2C)N(C)C1=O (stereo not given)	-0.562%	
O=C(OC1Cc2c(O)cc(O)cc2OC1c1cc(O)c(O)c(O)c1)c1cc(O)c(O)c(O)c1 (stereo not given)		18.8 µM (active)
CC[C@@H]1C[C@@]2(CC)OC(=O)[C@@]3(CC)OC(=O)[C@@H]1[C@@H]23	3.23%	
CN1CC[C@]2(c3cccc4c3N[C@@H]3N(C)CC[C@]43[C@@]34CCN(C)[C@@H]3Nc3ccccc34)c3ccccc3N[C@H]12		16.8 µM (active)
COc1cc(O)c2c3c(c(O)cc(C)c13)C(=O)OC2	1.25%	
C/C=C/C=C/C1(O)C2C=C3C(=O)CC45C(=O)C(O)=C(C)C(=O)C4C1C1(C(=O)C(O)=C(C)C(=O)C351)C2C (stereo not given)	7.29%	
CO[C@@H]1C[C@@H](C[C@H]2CC[C@H](C)[C@H]([C@@H](C)C(=O)O)O2)O[C@]2(O[C@](C)([C@H]3CC[C@@](C)([C@@H]4O[C@@H]([C@H]5O[C@](C)(O)[C@H](C)C[C@@H]5C)C[C@@H]4C)O3)C[C@H]2C)[C@@H]1C		3.75 µM (active)
C=C1/C=C\C(CCC)=C\c2csc(n2)C(C)NC(=O)C[C@@]2(CC(=O)O)CCC(=C)[C@H](C1)S2 (stereo not given in full)	-0.24%	
C=C(C)C(=O)O[C@H]1C[C@H](C)[C@@H](OC(C)=O)CC[C@@]2(C)O[C@@H]2[C@H]2OC(=O)C(COC(C)=O)=C12		6.68 µM (active)
C=C(NC(=O)c1csc(-c2nc3c(cc2O)-c2nc(cs2)C(=O)NC(C(C)O)C(=O)N/C(=C(\C)O)c2nc(cs2)C(=O)NC2c4nc(cs4)C(=O)NC(COC(=O)c4c5c6c(cccc6n4O)COC(=O)[C@@H](OC4C[C@](C)(O)[C@H](N(C)C)[C@H](C)O4)C2OC5)c2nc-3cs2)n1)C(N)=O (stereo not given in full)	0%	
C1=C2CCCN[C@@H]2[C@@H]2CCN3CCCC[C@@H]3[C@H](C1)C2	1.31%	
C=C[C@@]1(C)CC[C@@H]([C@H](C)C(=O)/C=C/C(C)C)O1	0%	
C[C@]12CC[C@]3(C1)[C@H](CC2=O)CC(OC(=O)c1ccccc1)[C@H]1[C@@](CO)(C(=O)O)CCC[C@@]13C (stereo not given in full)	-5.44%	
O=c1cc(-c2ccc(O)cc2)oc2c([C@@H]3OC(CO)[C@H](O)[C@@H](O)[C@H]3O)c(O)cc(O)c12 (stereo not given in full)	4%	
Cc1cc(O)cc2oc(C[C@H](C)O)cc(=O)c12	-9.4%	
